Measurements as given in PubChem BioAssay AID624088 (Broad Institute, 2012).
The source made the active and inactive calls.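 The calls were made as follows: active = fitted potency no more than ten times the top tested concentration; inactive = fitted potency more than ten times the top tested concentration.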

Experiment: beta-catenin nuclear translocation by GSK3b inhibition, dose response, orthogonal assay for GSK3b inhibitor project, cell-based, U2-OS, PathHunter, beta-gal complementation, dry powder (AID 624088)
Settings: beta-gal luminescence, 6 h; series mostly up to 26 µM; activity change, negative = active: at the top concentration

Row | Structure (SMILES) | activity change, negative = active
1 | O/N=C/c1cn(-c2ccccc2)nc1-c1ccc(Cl)cc1 | -6.62% (inactive)
2 | COc1ccc(-c2nn(-c3ccccc3)cc2CO)cc1 | 3.06% (inactive)
3 | Cc1[nH]nc2c1C(c1ccc(C(F)(F)F)cc1)C1=C(CC(C)(C)CC1=O)N2 (stereo not given) | -0.417% (inactive)
4 | COc1ccccc1C1C2=C(CC3(CCCCC3)CC2=O)Nc2n[nH]c(C)c21 (stereo not given) | -10.4% (inactive)
5 | Cc1[nH]nc2nc3c(cc12)C(=O)CC(C)(C)C3 | -0.088% (inactive)
6 | Cc1ccccc1C1C2=C(CC(C)(C)CC2=O)Nc2n[nH]c(C)c21 (stereo not given) | -13.1% (inactive)
7 | COc1ccccc1[C@@H]1C2=C(CC(C)(C)CC2=O)Nc2n[nH]c(C)c21 | -8.38% (inactive)
8 | COc1ccccc1-c1c2c(nc3n[nH]c(C)c13)CCC2=O | 3.68% (inactive)
9 | COc1ccccc1[C@H]1C2=C(CC(C)(C)CC2=O)Nc2n[nH]c(C(F)(F)F)c21 | -21.2% (inactive)
10 | Cc1[nH]nc2c1C(C1CC1)C1=C(CC(C)(C)CC1=O)N2 (stereo not given) | 0.6% (inactive)
11 | Cc1[nH]nc2c1[C@H](c1ccccc1C(F)(F)F)C1=C(CC(C)(C)CC1=O)N2 | -8.73% (inactive)
12 | Cc1[nH]nc2c1C(C)C1=C(CC(C)(C)CC1=O)N2 (stereo not given) | -6.12% (inactive)
13 | COc1ccccc1C1C2=C(CCCC2=O)Nc2n[nH]c(C)c21 (stereo not given) | 2.27% (inactive)
14 | COc1ccccc1C1C2=C(CC(C)(C)CC2=O)Nc2ccccc21 (stereo not given) | 3.16% (inactive)
15 | COc1ccccc1C1C2=C(CC(C)(C)CC2=O)Nc2n[nH]c(-c3ccccc3)c21 (stereo not given) | -5.82% (inactive)
16 | COc1ccc(-c2nn(-c3ccccc3)cc2C(=O)O)cc1 | -5.37% (inactive)
17 | COc1ccccc1C1C2=C(CCC(C)(C)C2=O)Nc2n[nH]c(C)c21 (stereo not given) | -2.98% (inactive)
18 | COc1ccccc1C1C(C(C)=O)=C(C)Nc2n[nH]c(C)c21 (stereo not given) | -3.19% (inactive)
19 | COc1ccccc1C1C2=C(CC(C)(C)CC2=O)Nc2onc(C)c21 (stereo not given) | 4.28% (inactive)
20 | Cc1[nH]nc2c1C(C1CCCCC1)C1=C(CC(C)(C)CC1=O)N2 (stereo not given) | -2.42% (inactive)
